Screens as filed in PubChem.
A selection: hits, their analogues and other compounds. The true share with any hit is near 19%.
SARS PLpro yeast: blocks SARS-CoV papain-like protease in a yeast assay | S. cerevisiae expressing SARS-CoV PLpro, growth rescue | Potency, µM (top dose mostly 32.9 µM), most hits filed as activators | hit rate 0.19% among 330,000 | AID 485353; calls by dose curve; also: nearly all actives have a fitted effect of over 55% in size
Pf growth 96h: inhibits malaria parasite growth, 96 h | P. falciparum luciferase reporter growth, 96 h | Potency, µM (doses to about 28.7 µM), hits mostly inhibitors | hit rate 6.9% among 320,000 | AID 504834
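Infected RBCs, 2% Hct / 0.05% parasitemia final; luciferase-reporter P. falciparum; cpd 96 h, 37 C, 5% CO2; luciferase detection reagent; luminescence.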
Shiga toxin inh: Shiga toxin inhibition | AID 2315 | hit rate 9.2% among 290,000 | inhibition, % at 38.7 µM | Vero cells, Shiga toxin protein synthesis inhibition reporter; in the data active = inhibition mostly above about 28%, no sharp cut-off; inactive = mostly below about 43%
Cycloheximide cs: counter-screen hit for Shiga toxin inhibitors, cycloheximide; cell reporter, cycloheximide protein synthesis inhibition counterscreen; max response, %; hit rate 12% among 300,000; AID 2314; in the data active = max response mostly above about 13%, no sharp cut-off; inactive = mostly below about 14%; also: read at 38.3 µM for the half of the compounds with a filed dose
Pf growth 48h: P. falciparum growth inhibition at 48 hours (one generation); P. falciparum luciferase growth in erythrocytes, 48 h; AID 504832; hit rate 5.9% among 310,000; Potency, µM (series often up to 28.7 µM), most hits filed as inhibitors
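Luminescence readout; reporter = integrated firefly luciferase in P. falciparum. RBC culture at 2% hematocrit, 0.1% parasitemia final, 37 C/5% CO2; decreased signal taken as growth inhibition.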
AMA1 RON2 block: inhibitors of Plasmodium falciparum AMA1-RON2 interaction | Potency, µM (doses to about 58.2 µM), actives largely listed as inhibitors | AID 720542 | hit rate 0.2% among 360,000 | AlphaScreen AMA1-biotinylated RON2 peptide binding; also: nearly all actives have a fitted effect of over 45% in size
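AMA1 (3D7) with his tag at 25 nM final met compounds first, then biotinylated RON2 peptide at 25 nM; detection used donor plus acceptor beads, 10 µg/mL apiece, read by AlphaScreen after 30 min at room temperature.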
Numbers stand for hits; 0 = inactive; ? = inconclusive; - = no result given; + = active, no number; [ ] = another dose, or the depositor's remark. Unless noted, calls follow the shape of the dose curve; as a rule, active = well fitted curve in the direction sought with a large enough effect; inconclusive = small, poorly fitted or top-dose-only effect, or another doubt; inactive = no such curve, though single readings can be large; an effect the other way counts as inactive or inconclusive.

SMILES	SARS PLpro yeast	Pf growth 96h	Shiga toxin inh	Cycloheximide cs	Pf growth 48h	AMA1 RON2 block
COc1ccccc1NC(=O)c1ccc(COc2ccccc2Br)o1	0	?	0	0	0	0
Cc1ccc(C)c(OCc2ccc(C(=O)Nc3ccc([N+](=O)[O-])cn3)o2)c1	0	0	-	-	?	0
Cc1c(Cl)ccc2c(C(=O)NC(C)c3ccncc3)cc(-c3ccncc3)nc12 (stereo unspecified)	0	0	0	0	4.1µM	-
Cc1c(-n2cc(C(=O)c3cc(Cl)ccc3O)cc(C#N)c2=O)c(=O)n(-c2ccccc2)n1C	0	0	0	0	0	0
COc1ccc(OCC(=O)Nc2cc(OC)ccc2N2CCCCC2)cc1	0	0	0	0	12µM	0
CCc1ccc2nc(NC(=O)c3ccc4c(=O)[nH]c(CN5CCOCC5)nc4c3)sc2c1	0	0	65	43	-	0
CC(C(=O)Nc1ccc([N+](=O)[O-])cc1Cl)N1CCN(S(=O)(=O)c2cccs2)CC1 (stereo unspecified)	0	?	-	-	11.7µM	0
CCC1OC(=O)C[C@H](O)C(C)[C@@H](O[C@@H]2OC(C)C(O)C(N(C)C)C2O)C(CCN2CC(C)CC(C)C2)CC(C)C(=O)/C=C/C(C)=C\[C@@H]1COC1OC(C)C(O)C(OC)C1OC (stereo partly specified)	-	3.79µM	-	-	?	-
Cc1ccc(S(=O)(=O)Nc2nc(C)c(C(=O)NN)s2)cc1	0	0	54	20	0	0
CCOC(=O)N1CCC(NC(=O)c2ccc3c(c2)sc2nc(-c4ccc(OC)cc4)cn23)CC1	0	0	57	20	0	-
CC(=O)N/N=C(/C)c1ccc(NC(=O)c2csc(C)c2C)cc1	0	0	146.7	40.5	0	0
COc1ccc(S(=O)(=O)N2CCCC2CNC(=O)C(=O)NCc2ccccc2Cl)cc1 (stereo unspecified)	0	9.3µM	-	-	?	0
N#Cc1nc(-c2cccc3ccccc23)oc1NCC1CCCO1 (stereo unspecified)	0	0	65	52	0	0
Cc1ccn2c(NC(=O)c3ccccc3)c(-c3ccccc3)nc2c1	0	0	0	0	0	0
Cc1nc2ccc(C(=O)NCCc3c[nH]c4ccccc34)cn2c1N(C)C(=O)CCc1ccccc1	-	-	-	-	-	0
CCCCOc1ccc(C(=O)NCc2ccccn2)cc1	0	-	0	21	0	0
O=C(NC1CCCCC1)C1CC(=O)N(CCc2ccc(F)cc2)C1 (stereo unspecified)	0	0	0	0	0	0
Cc1ccc2[nH]cc(CCNC(=O)c3ccc4c(c3)OCO4)c2c1	0	0	0	0	0	0
CCCCc1ccc(-c2c(C#N)c(N)nc3c2CCCC3)s1	0	13µM	0	0	?	0
Cc1ccc(C)c(NC(=O)NNS(=O)(=O)c2ccc(C)c(C)c2)c1	0	?	0	0	0	0
CCC(=O)c1cc(-c2nc3ccccc3n2C)n(C)c1	0	-	0	0	0	0
ClCc1ncc(-c2ccc(Cl)cc2)o1	0	0	0	0	0	0
CN1CCN(c2ccc(S(=O)(=O)N3CCCCC3)cc2NC(=O)c2cccc([N+](=O)[O-])c2)CC1	0	0	0	0	0	0
CC1CN(S(=O)(=O)c2cc(C(=O)N(C)Cc3cccs3)ccc2Cl)CC(C)O1 (stereo unspecified)	0	-	-	-	-	0[11.6 µM]
O=C(NCCNC(=O)c1cc(OCC(F)(F)F)ccc1OCC(F)(F)F)Nc1cccc(C(F)(F)F)c1	0	0	0	0	0	0
SMILES	SARS PLpro yeast	Pf growth 96h	Shiga toxin inh	Cycloheximide cs	Pf growth 48h	AMA1 RON2 block
Cc1c(NC(=O)CN2CCN(c3ccc(O)cc3)CC2)c(=O)n(-c2ccccc2)n1C	0	6.6µM	0	0	?	0
OCCN1CCN(c2nc(-c3ccccc3)nc3c2oc2ccccc23)CC1	0	?	0	0	-	0
O=C(O)c1cccc(N/N=C/c2ccc(F)c(F)c2)c1	0	0	+	94.7	0	0
Cc1cccc(-c2cc3c(N=O)c4ccccc4c-3n[nH]2)c1	0	0	104	46	0	0
CCOC(=O)c1cccc(NC(=O)CSc2nnc(-c3ccncc3)n2CCCOC)c1	0	?	0	0	0	0
Cc1nc2nc(-c3cccnc3)nn2c(C)c1Cl	0	0	0	0	0	0
O=S(=O)(O)c1nc2ccccc2n1CCOc1ccccc1	0	0	0	0	0	0
Cc1cccc(OCCn2c(-c3ccco3)nc3ccccc32)c1	0	?	0	26	?	0
Cc1ccsc1C(=O)N1CCC1(C)C(=O)NS(=O)(=O)c1ccccc1 (stereo unspecified)	-	-	-	-	-	0
O=C(Cn1ccc(C(F)(F)F)n1)Nc1cccc(S(=O)(=O)N2CCCCC2)c1	0	?	0	0	?	0
Cc1ccc(OCCn2cc(C=O)c3ccccc32)cc1	0	0	0	0	0	0
COc1ccc(NC(=S)Nc2ccc(OC)cc2OC)c(OC)c1	0	0	0	0	0	0
COc1ccc(/C=N/NC(=O)CN2CCSCC2)cc1C	0	0	0	17.5	0	0[11.6 µM]
Cc1cc(C(=O)NCc2cccs2)cs1	0	-	0	0	0	0
COc1ccc(NC(=O)CSc2ccccc2)cc1S(=O)(=O)N1CCOCC1	0	12µM	0	0	0	0
CCc1ccc(/C=C2/C(=O)NC(=O)N2C(C)=O)cc1	0	0	0	37	0	0
CC(=O)N[C@H]1[C@H](O[C@@H]2c3ccc(c(Cl)c3)Oc3cc4cc(c3O[C@@H]3O[C@H](CO)[C@@H](O)[C@H](O)C3C)Oc3ccc(cc3Cl)C[C@H]3NC(=O)[C@@H](N)c5ccc(O)c(c5)Oc5cc(O)cc(c5)[C@H](NC3=O)C(=O)N[C@H]4C(=O)N[C@H]3C(=O)N[C@@H]2C(=O)N[C@@H](C(=O)O)c2cc(O)cc(O[C@H]4O[C@H](CO)[C@@H](O)C(O)[C@@H]4O)c2-c2cc3ccc2O)O[C@H](CO)[C@@H](O)[C@@H]1O (stereo partly specified)	-	?	-	-	0	-
Cc1ccc(CC2CC(=O)N(c3ncccn3)C2=O)cc1 (stereo unspecified)	0	0	0	0	0	0
CNc1nc(C)c([N+](=O)[O-])c(Nc2ccc(OC)cc2)n1	0	0	0	0	0	0
CCc1nc(CN(C)C(=O)C2CCC(=O)N(CCc3cccc(F)c3)C2)no1 (stereo unspecified)	0	0	0	21.9	0	0
O=C(Nc1ccccc1)c1ccc2nc(-c3ccco3)c(-c3ccco3)nc2c1	0	-	0	0	?	0
c1ccc(COc2ccc(-c3cc4nc(NCCN5CCOCC5)ccn4n3)cc2)cc1	-	-	-	-	-	0
CCCCCCC(C)n1[nH]c(=O)cc1N (stereo unspecified)	0	0	0	0	0	0
O=C1c2ccccc2C(=O)N1CCCCSc1nnc2ccccn12	0	?	0	0	13µM	0
Cc1ccc(Cn2c(=N)c(C(=O)NCc3ccco3)cc3c(=O)n4ccccc4nc32)cc1	0	0	0	0	4.1µM	0
SMILES	SARS PLpro yeast	Pf growth 96h	Shiga toxin inh	Cycloheximide cs	Pf growth 48h	AMA1 RON2 block
O=S(=O)(Nc1ncnc2c1oc1ccccc12)c1ccc(Cl)s1	0	0	0	15.6	0	0
COc1ccc(NC(=O)c2cc(-c3ccccn3)nc3ccccc23)c(OC)c1	0	-	-	-	-	0
CCn1cnc2cc(NC(=O)c3ccc(C)cc3)ccc21	0	0	49	44	0	0
COc1ccc(C(=O)Nc2ccccc2C(=O)NCC2CCCO2)cc1 (stereo unspecified)	0	0	0	0	0	0
COC(=O)Cc1ccc(NC(=O)c2ccc(C)c(C)c2)cc1	0	?	51	45	-	0
CCOC(=O)c1cc(OC(C)=O)c2ccc(OC)c(OC)c2c1	-	-	-	-	-	0
CC(C)(C)c1csc(NNC(=O)c2ccc(Cl)cc2)n1	0	?	64	29	?	0
O=C(N/N=C/c1ccc([N+](=O)[O-])cc1)c1ccc2nc[nH]c2c1	0	?	0	0	?	0
CC(C)(C)C(=O)Nc1ccc(Cc2ccncc2)cc1	-	-	-	-	-	0
CC(C)N1CCN(C(=O)c2ccc(NC(=O)c3ccc(Br)o3)cc2)CC1	0	0	-	-	0	0
Brc1ccc(CSc2nnc3ccccn23)cc1	0	0	50	26	0	0
